This is a sample that favours compounds with a hit; in the whole collection about 3.8% have one here.
697 NFkB inh = lowers PMA/ionomycin-induced NF-kB signal in 697 B cells; 697 B-cell NF-kB luciferase reporter, 16 h; inhibition, % at 4 µM; 330,000 compounds, 0.33% hits; AID 435022; in the data active = inhibition above about 35%
NTR1 ag = NTR1 (human) agonism | P30989 | NTR1-U2OS beta-arrestin-GFP spot imaging, agonist mode | activation, % at 20 µM | 330,000 compounds, 0.17% hits | AID 493036;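 active = activation at or above 40% of the spot to cytoplasm intensity ratio, with at least 20 cells analyzed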;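 note: 0% = DMSO without peptide and 100% = 100 nM NTR1 peptide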
Target sequence (P30989 whole entry, looked up): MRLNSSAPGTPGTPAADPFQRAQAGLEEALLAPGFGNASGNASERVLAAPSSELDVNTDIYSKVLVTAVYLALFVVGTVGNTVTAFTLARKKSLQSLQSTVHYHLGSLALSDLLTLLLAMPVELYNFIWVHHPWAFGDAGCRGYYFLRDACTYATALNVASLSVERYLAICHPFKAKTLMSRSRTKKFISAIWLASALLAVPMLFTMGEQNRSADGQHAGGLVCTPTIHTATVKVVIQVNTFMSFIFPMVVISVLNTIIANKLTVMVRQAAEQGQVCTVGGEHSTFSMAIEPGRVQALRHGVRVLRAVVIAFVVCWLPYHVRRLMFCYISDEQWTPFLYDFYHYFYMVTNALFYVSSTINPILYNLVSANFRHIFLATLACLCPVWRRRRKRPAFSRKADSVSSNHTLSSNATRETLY
Jurkat NFkB inh = lowers PMA/ionomycin-induced NF-kB signal in Jurkat cells; PMA/ionomycin-induced NF-kB luciferase reporter, luminescence; inhibition, % at 4 µM; 330,000 compounds, 0.53% hits; AID 435003; in the data active = inhibition above about 50%
Beta apoptosis = blocks beta cell apoptosis. protection from apoptosis, % (no concentration beside the values). AID 435005. 300,000 compounds, 0.8% hits. INS-1E cytokine-induced death, ATP luminescence, 48 h; percent of positive-control rescue, neutral wells zero;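 active = Every replicate reaches about 75%, or at least half do and their mean reaches it too, limit read from the data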;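 note: 0% = cytokine-treated negative control wells and 100% = positive control rescue; higher means more ATP so stronger rescue from cytokine killing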
Mdm2 MdmX PPI = disrupts the human Mdm2-MdmX interaction; O15151+Q00987; 330,000 compounds, 3% hits; SaOS-2 split-luciferase Mdm2/MdmX complementation, luminescence; inhibition, % at 8 µM;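 active = inhibition of at least 50% at 8 µM in the primary screen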
Bfl-1 A1 inh = inhibitors of the anti-apoptotic protein A1, read as caspase activation; 330,000 compounds, 0.066% hits; caspase activation, % (concentration not given with the values); MEF A1-2A-BIM cells, Caspase-Glo 3/7 luminescence, 3 h; percent of clofoctol response, vehicle zero;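 active = over half of replicate activation scores above 10%, or exactly half above 10 with the replicate mean above 10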
Jurkat NFkB conf = lowers PMA/ionomycin-induced NF-kB signal in Jurkat cells | shares compounds with Jurkat NFkB inh | Jurkat NF-kB luciferase, 16 h | inhibition, % at 4 µM | 2,700 compounds, 27% hits;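 active = inhibition reaching about 45% at 4 µM in either replicate, limit read from the data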;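 note: plate controls were PMA/ionomycin stimulated DMSO wells for no effect and unstimulated DMSO wells for full effect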
* = called active by the depositor; / = no result shown.

SMILES	697 NFkB inh	NTR1 ag	Jurkat NFkB inh	Beta apoptosis	Mdm2 MdmX PPI	Bfl-1 A1 inh	Jurkat NFkB conf
Nc1nc(Cl)nc(N(c2ccccc2)c2ccccc2)n1	10	0	-2	-10	2	1	/
O=C(COC(=O)c1cccc(OC(F)F)c1)Nc1cccc(S(=O)(=O)N2CCCC2)c1	1	-2	63*	0	15	-1	11
Cc1ccn(-c2ccc(NC(=O)c3cccs3)cc2)n1	-44	0	-156	4	-133	-6	-88
O=C(Nc1ccc(N2CCOCC2)c(S(=O)(=O)Nc2cc(Cl)ccc2Cl)c1)c1cccnc1	6	-1	-9	-3	24	1	/
COc1ccc(NC(=O)C(=O)NCC(c2ccco2)N2CCc3ccccc32)cc1 (stereo not given)	-66	10	64*	/	19	2	12
Cc1ccc(C2(C(F)(F)F)NC(=O)N3CCCN=C3S2)cc1 (stereo not given)	2	0	52*	2	13	-1	6
Cc1ccc2nc(-c3ccc(NC(=O)Cc4cccs4)cc3)[nH]c2c1	-115	1	-170	33	-28	0	-119
CCOc1ccccc1C1NC(=O)CCC1[N+](=O)[O-] (stereo not given)	-3	0	-8	/	18	0	/
Cc1cc(-c2ccc(C(C)C)c(S(=O)(=O)N3CCN(c4ccccc4)CC3)c2)on1	-53	2	53*	6	49	2	47*
C/C(O)=C/c1nc2ccccc2[nH]c1=O	3	0	-7	-2	23	0	/
COc1cc(C(=O)N2CCN(c3cc(Cl)ccc3Cl)CC2)cc(OC)c1OC	-82	4	60*	35	50	1	50*
CC(C)c1ccc(NC(=O)C2CCC(CNC(=O)[C@@H]3Cc4ccccc4CN3)CC2)cc1 (stereo not given in full)	7	0	-11	15	48	-1	/
Cc1ccc(NC(=S)c2ccc(N(C)C)cc2)cc1	-96	2	-199	-12	-155	-2	-49
CC(C)c1nnc(NC(=O)c2ccc3c(c2)OCO3)s1	-195	0	-52	/	-5	-6	/
CSc1ccc(/C=C/C(=O)Nc2ccccc2)cc1	-110	-1	-240	1	-74	-10	-149
O=C(NCCOc1ccccc1)C1Nc2ccc(C(F)(F)F)cc2C2c3ccccc3CC12 (stereo not given)	5	10	20	-2	26	0	/
CC(=O)c1ccc(N2CCN(S(=O)(=O)c3ccc4ccccc4c3)CC2)cc1	-8	-2	-10	-9	9	0	/
Cc1ccc(C)c(S(=O)(=O)Nc2ccc(O)c(C(=O)O)c2)c1	17	0	10	-5	6	0	/
CCCC[C@@H]1CNC(=O)C(=O)N1CCc1cccc2ccccc12	-8	3	0	-6	14	0	/
CCC(=O)NC(=S)Nc1ccc(-c2nc3ccccc3s2)cc1	-184	-1	-152	-2	-10	-5	-83
Cc1nn(CC(=O)NC2(C)CCS(=O)(=O)C2)c(C)c1S(=O)(=O)N(C)C (stereo not given)	1	-1	57*	-1	4	1	14
O=C(/C=C/c1ccco1)Nc1ccc2c(c1)OCCO2	-208	2	-160	-7	-133	-7	-58
CC(C)c1ccc(/C=N/Nc2ccc(C(=O)O)cc2)cc1	-233	4	55*	5	-48	-9	46
CCCCn1c(N)c(N(C(=O)CSc2nnc(C)n2-c2ccccc2)C2CCCC2)c(=O)[nH]c1=O	9	-3	5	-2	-6	-1	/
O=C(NCCc1ccccc1)C(=O)NCC1CCCN1S(=O)(=O)c1ccccc1 (stereo not given)	-21	0	56*	1	44	0	7
SMILES	697 NFkB inh	NTR1 ag	Jurkat NFkB inh	Beta apoptosis	Mdm2 MdmX PPI	Bfl-1 A1 inh	Jurkat NFkB conf
C[C@]12CC[C@@H]3c4cc(O)c(O)cc4CC[C@H]3[C@@H]1CC[C@@H]2O	-41	1	52*	-3	30	-1	40
CCCCCc1ccc(CC(=O)N2CCOCC2)cc1	-2	2	-13	/	4	1	/
CCOC(=O)c1cnc2c(-c3ccccc3)cnn2c1N	-232	2	-163	3	-95	-4	-128
Cc1ccc(N/C=C(/C#N)c2ccsc2)cc1C	-161	3	-172	9	-250	-2	-48
O=C(Nc1ccc(N2CCOCC2)cc1)c1ccc(Cl)c(S(=O)(=O)N2CCCCC2)c1	27	7	51*	38	7	0	57*
O=C(COCc1cc(-c2ccc3c(c2)OCO3)on1)N1CCN(c2ccccc2)CC1	-7	0	7	1	-4	1	/
CC(=O)Nc1ccc(C(=O)NC2CCSc3ccccc32)cc1 (stereo not given)	4	-1	-27	-1	-10	0	/
C=CCn1c(SCc2cc(C(C)=O)ccc2OCC)nc2ccccc2c1=O	7	7	58*	6	36	0	36
CN(C)S(=O)(=O)c1cccc(NC(=O)COC(=O)c2ccc3ccccc3n2)c1	19	0	60*	-6	-7	0	9
O=C(Cc1c(F)cccc1Cl)Nc1ccccc1C(=O)N1CCOCC1	-9	0	-1	-6	7	1	/
COc1ccc(C2C3=C(Nc4ncnn42)c2ccccc2CCC3)cc1 (stereo not given)	-11	-1	-17	4	13	0	/
CCOC(=O)C1CCN(C/C=C/c2ccccc2[N+](=O)[O-])CC1	1	0	-13	-14	13	0	/
Cc1c(C(C)(C)C)sc(=NC(=O)c2ccccc2O)n1C	-226	9	-193	8	-103	-9	-113
COc1ccc(S(=O)(=O)N(C)C[C@H]2Oc3c(NC(=O)c4ccncc4)cccc3C(=O)N([C@H](C)CO)C[C@@H]2C)cc1	25	1	1	2	3	1	/
CC(C)[C@H](NS(=O)(=O)c1cccc(Cl)c1)C(=O)OCC(=O)NC(=O)CN1CCCC1=O	13	-3	-14	1	-6	-1	/
N#C/C(=C(\O)c1cc(Cl)sc1Cl)c1nc2ccccc2[nH]1	-44	6	1	29	31	0	/
Cc1cc(C)n2nc(C(=O)Nc3ccc4c(c3)OCO4)cc2n1	-164	2	-188	4	-56	-4	-80
CC(C)(C)c1cc(NC(=O)c2cccs2)no1	-189	0	-158	8	-105	-9	-81
CC(=O)Nc1nc(-c2ccc([N+](=O)[O-])cc2)cs1	-33	2	-22	-2	8	0	/
COCc1cc(=O)[nH]c(Nc2nc(C)c3ccccc3n2)n1	25	-2	-16	-2	25	0	/
Cc1cccc(NC(=O)COC(=O)[C@@H]2CCCN2C(=O)c2cccs2)c1	10	1	-5	-20	-1	1	/
CCN(CC)CCNC(=S)Nc1ccc2nc(N3CCCC3)cc(C)c2c1	6	-1	9	3	33	1	/
COc1ccc(Cl)cc1Nc1cc(C)nc2ccccc12	-29	1	54*	10	24	1	23
